Source: PubChem (National Center for Advancing Translational Sciences (NCATS))
ClpP mod – qHTS Assay for Activators of ClpP; ATP-dependent Clp protease proteolytic subunit (Bacillus subtilis (strain 168)), P80244; purified B. subtilis ClpP, FRET peptide cleavage, 20 min; Potency, µM (series often up to 57.5 µM); hit rate 1.9% among 340,000; AID 651965, 2013; active means well fitted falling curve with a large enough effect; inconclusive means small, poorly fitted or top-dose-only effect; inactive means no such curve, though single readings can be large or run the other way; further: the source files actives as falling curves though it sought activators and does not explain the sign; nearly all actives have a fitted effect of over 65% in size
Target sequence (P80244 whole entry, looked up): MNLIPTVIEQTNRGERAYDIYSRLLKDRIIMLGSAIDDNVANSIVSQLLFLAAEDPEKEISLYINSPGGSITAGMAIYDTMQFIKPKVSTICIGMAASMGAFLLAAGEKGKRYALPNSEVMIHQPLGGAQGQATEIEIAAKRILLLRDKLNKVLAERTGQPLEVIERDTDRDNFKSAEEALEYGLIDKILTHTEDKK
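Buffer: 100 mM Tris/HCl pH8, 100 mM KCl, 0.05% low protease BSA, 2.5% glycerol, 0.01% Tween-20. ClpP 10 microg/mL final; 20 min RT; delta FRET normalized to ADEP and DMSO controls.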
D3 antag – blocks the human D3 dopamine receptor; P35462; D3R cells, DiscoveRx beta-arrestin luminescence, antagonist mode; active compounds read low; max response, negative = inhibition, %; hit rate 2.5% among 360,000; AID 652054; in the data active means max response below about -50%; inconclusive means no clear call, values can overlap the other calls
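Cells plated overnight at 1500 cells/well, then exposed to library compounds with dopamine controls for 90 minutes at 37 degrees C. DiscoveRx reagent added for 30–60 minutes at room temperature; luminescence read, quantitative HTS format.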
GLP1R cytotox – cytotoxic in the GLP-1 receptor inverse agonist counter-screen; HEK293 cAMP-luciferase reporter cells, luminescence, 24 h; AID 624418; hit rate 0.13% among 410,000; Potency, µM (highest dose often 38.3 µM), hits mostly inhibitors;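 further: loss of luciferase light is scored as toxicity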
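1536-well qHTS counterscreen of the MLSMR; 200 cells/uL, 12 h pre-incubation, 23 nL cpd, 24 h at 37 deg C 5% CO2, luciferase detection reagent, 12 min RT, luminescence. Inhibition = undesired.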
D3 ag – D3 dopamine receptor (human) agonism; P35462; max activation, %; hit rate 0.58% among 410,000; D3R DiscoveRx beta-arrestin cells, luminescence, 90 min; AID 652048; in the data active means max activation above about 30%
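Agonist mode: compounds and dopamine controls were applied to plated cells for 90 min at 37 degrees C after an overnight attachment at 1500 cells/well. Luminescent read-out followed 30 - 60 minutes at room temperature with DiscoveRx detection reagent.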
GLP1R inv ag – GLP-1 receptor (human) inverse agonism; HEK293 GLP-1R CRE-luciferase, luminescence, 24 h; GLP-1R form is constitutively active; Potency, µM (doses to about 38.3 µM), hits mostly inhibitors; hit rate 1.6% among 410,000; AID 624417; further: nearly all actives have a fitted effect of over 55% in size
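Constitutively active GLP-1R drives a cAMP-responsive luciferase in stably transfected HEK293 cells; test compounds are added after overnight (12 h) attachment and left 24 hr, and signal loss in luminescence marks inhibition.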
GLP1R ag – GLP-1 receptor (human) agonism | P43220 | HEK293 GLP-1R CRE-luciferase, luminescence, 4-6 h; cells express a hypersensitive GLP-1R form | Potency, µM (top dose mostly 45.6 µM), usual class: activators | hit rate 0.007% among 380,000 | AID 624172
Each line names hits and unclear results; the compound was inactive in the other large screens. The list is not random: actives were taken first. Their share in the collection is about 5.7%. Unless noted, the call rests on the fitted dose curve; in most records, active means well fitted curve in the direction sought with a large enough effect; inconclusive means small, poorly fitted or top-dose-only effect, or another doubt; inactive means no such curve, though single readings can be large; an effect the other way counts as inactive or inconclusive.

Cc1ccc(CN2COc3ccc4c(C)cc(=O)oc4c3C2)cc1	none (no result: D3 antag)
COc1ccccc1CNC(=O)C(C)NS(=O)(=O)c1ccc(Br)cc1 (configuration not stated)	D3 antag -68
COc1ccc(Cc2c(-c3ccc(F)cc3)nc3ccc(Cl)cn23)c(C)c1	none
Cc1cc(NC(=S)N(Cc2ccc(Cl)cc2)Cc2ccc(C(=O)O)cc2)ccc1Cl	GLP1R inv ag 8.9µM
Cc1cccc(N2CCN(C(=O)Cn3nc(C)c4sc5ccccc5c4c3=O)CC2)c1C	none (no result: D3 antag, GLP1R ag)
Cc1cc(C(=O)NCCC(c2ccccc2)c2ccccc2)c(C)o1	GLP1R inv ag 8.9µM
CC(C)(C)c1ccc(S(=O)(=O)N(CCCN2CCOCC2)Cc2cccs2)cc1	D3 antag -67, GLP1R inv ag inconclusive
Cc1ccc(CNC(=O)c2ccc(Cl)c(S(=O)(=O)N3CCCCC3)c2)cc1	GLP1R inv ag 10µM
CC(=O)Nc1cccc(Nc2nc3ccccc3n3c(C)nnc23)c1	GLP1R cytotox inconclusive (no result: D3 antag, GLP1R ag)
Cc1cc(C)cc(NC(=S)N(Cc2ccc(Cl)cc2)Cc2ccc(C(=O)O)cc2)c1	GLP1R inv ag inconclusive (no result: ClpP mod)
COc1ccc(-c2noc(CCC(=O)N3CCN(c4cccc(F)c4)CC3)n2)cc1	D3 ag 34
CCn1c(=O)c2cc(C(=O)NCCc3ccc(OC)c(OC)c3)sc2c2ccccc21	none (no result: D3 antag)
COc1ccccc1NC(=O)CN1CCN(CC(=O)Nc2ccc(Cl)c(C(F)(F)F)c2)CC1	GLP1R cytotox inconclusive, GLP1R inv ag 3.98µM
Cn1cc(C(=O)Nc2ccc(F)c(Cl)c2)cn1	none
CCN(CC)C(=O)Sc1cccc2cccnc12	ClpP mod 28.2µM
COc1ccccc1CNC(=O)CCn1c(=O)c2cccn2c2cccnc21	ClpP mod inconclusive (no result: D3 antag, GLP1R ag)
Cc1cc(=O)oc2ccc(OCC(=O)NCc3ccco3)cc12	ClpP mod inconclusive
Cc1ccccc1CN1CCN(CCCc2ccccc2)C(CCO)C1 (configuration not stated)	D3 antag -78, GLP1R inv ag inconclusive (no result: ClpP mod)
Cc1cc2c(cc1C)CSC(c1ccccc1O)SC2	none
COC(=O)c1ccc(NC(=O)CC2C(=O)N(c3cccc(F)c3)C(=O)N2CC(C)C)cc1 (configuration not stated)	none (no result: D3 antag)
COC(=O)CN1C(=O)C(C)(C)Oc2ccc(C(=O)NC3CCCC3)cc21	none
O=C(c1ccc2c(c1)OCO2)C1CCCN(Cc2ccc(OC(F)F)cc2)C1 (configuration not stated)	D3 antag -76.3, GLP1R inv ag inconclusive
COc1cc(Cl)c(CC(=O)NO)cc1OC	none (no result: D3 antag, GLP1R cytotox, D3 ag, GLP1R inv ag, GLP1R ag)
Cc1ccc(C(=O)N2CCC(C(=O)c3ccc(F)cc3)CC2)cc1	GLP1R inv ag inconclusive
OC1C(Br)=Cc2ccccc21 (configuration not stated)	none (no result: D3 antag, GLP1R cytotox, D3 ag, GLP1R inv ag, GLP1R ag)
O=C1CC(c2nc3ccccc3n2Cc2c(F)cccc2Cl)CN1c1cccc(C(F)(F)F)c1 (configuration not stated)	none (no result: D3 antag, GLP1R ag)
CCN1C(=O)[C@H]2[C@@H](c3ccc(-c4ccccc4)cc3)N[C@@](C)(C(=O)OC)[C@H]2C1=O	D3 antag inconclusive
O=C(NCCC(=O)N1CCN(Cc2c(F)cccc2Cl)CC1)c1ccc(Cl)cc1	D3 ag 65, GLP1R inv ag inconclusive
Cc1onc(-c2ccccc2)c1C(=O)Nc1nc(-c2ccccc2)cs1	D3 antag -56, GLP1R inv ag inconclusive
CCCCn1nnnc1C(c1cc2ccccc2o1)N(C)Cc1ccc(Cl)cc1 (configuration not stated)	GLP1R inv ag inconclusive
